Assay results published in PubChem BioAssay (EPA / NIEHS).
“And” between values parts separate entries of the source, which are not always exact repeats. Equal entries are not always repeated. Records with an inconclusive call do not appear. The source made the active and inactive calls. Rule for the calls, unless noted: active = hit-call score of the fitted dose curve at least 0.9, where 1 is the maximum; inactive = score below 0.9.

Experiments:
[1] = biological target: Hepatocyte nuclear factor 4-alpha (Homo sapiens) (UniProt P41235); experiment: ATG_HNF4a_TRANS: Attagene TRANS-FACTORIAL HepG2 Assay for human Hepatocyte Nuclear Factor 4 alpha (HNF4a) (AID 2282982; active = hit-call score of the fitted dose curve at least 0.9, where 1 is the maximum); conditions: HepG2 HNF4a transactivation reporter, mRNA readout
Chain of Hepatocyte nuclear factor 4-alpha (Homo sapiens) (P41235 whole entry, looked up, the tested form may be a part): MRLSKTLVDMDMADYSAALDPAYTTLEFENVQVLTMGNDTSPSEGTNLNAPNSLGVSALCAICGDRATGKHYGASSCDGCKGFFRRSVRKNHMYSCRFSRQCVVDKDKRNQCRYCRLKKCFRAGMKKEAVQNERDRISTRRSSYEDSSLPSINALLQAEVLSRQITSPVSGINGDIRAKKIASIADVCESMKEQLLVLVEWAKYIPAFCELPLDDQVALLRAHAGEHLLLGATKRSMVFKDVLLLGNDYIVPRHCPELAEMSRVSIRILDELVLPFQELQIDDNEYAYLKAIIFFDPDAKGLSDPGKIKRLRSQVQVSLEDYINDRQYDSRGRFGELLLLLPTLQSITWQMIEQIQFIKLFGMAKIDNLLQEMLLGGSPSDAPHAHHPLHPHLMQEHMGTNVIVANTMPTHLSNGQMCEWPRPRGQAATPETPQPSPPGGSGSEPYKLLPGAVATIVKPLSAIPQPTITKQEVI
Procedure, shortened: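 Readout is fluorescent reporter-transcript fragments resolved by capillary electrophoresis after RT-PCR from HepG2 cells dosed for 24 h. Cells carried transfected GAL4-UAS reporter constructs measuring exogenous NR-GAL4 chimera activity; DMSO served as baseline.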

[2] = ATG_M_06_TRANS: Attagene TRANS-FACTORIAL HepG2 Assay for M06 Transcription Factor (Internal Marker) (AID 2282983; active = hit-call score of the fitted dose curve at least 0.9, where 1 is the maximum;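 note: reporter transcript level by RT-PCR then capillary electrophoresis fluorescence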); conditions: HepG2 Attagene TRANS M06 internal marker reporter
Procedure, shortened: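 Internal-marker background readout from a multiplexed TRANS reporter system in HepG2; 24 h dosing; mRNA induction quantified by RT-PCR plus capillary electrophoresis fluorescence; DMSO as negative control and baseline.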

[3] = ATG_M_32_TRANS: Attagene TRANS-FACTORIAL HepG2 Assay for M32 Transcription Factor (Internal Marker) (AID 2282984; active = hit-call score of the fitted dose curve at least 0.9, where 1 is the maximum;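 note: transcript level of a background control reporter unit measured by RT-PCR and capillary electrophoresis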); conditions: HepG2 Attagene TRANS M32 internal marker reporter
Procedure, shortened: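 Measures reporter mRNA induction in human HepG2 liver cells after 24 h chemical treatment. Transcripts from transiently transfected GAL4-UAS reporter units are amplified, fluorescently labelled and sized by capillary electrophoresis; gain of signal relative to DMSO.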

[4] = biological target: Nuclear receptor subfamily 4 group A member 2 (Homo sapiens) (UniProt P43354); experiment: ATG_NURR1_TRANS: Attagene TRANS-FACTORIAL HepG2 Assay for human Nuclear Receptor Related Protein 1 (NURR1) (AID 2282985; active = hit-call score of the fitted dose curve at least 0.9, where 1 is the maximum); conditions: HepG2 Attagene TRANS reporter, mRNA readout
Chain of Nuclear receptor subfamily 4 group A member 2 (Homo sapiens) (P43354 whole entry, looked up, the tested form may be a part): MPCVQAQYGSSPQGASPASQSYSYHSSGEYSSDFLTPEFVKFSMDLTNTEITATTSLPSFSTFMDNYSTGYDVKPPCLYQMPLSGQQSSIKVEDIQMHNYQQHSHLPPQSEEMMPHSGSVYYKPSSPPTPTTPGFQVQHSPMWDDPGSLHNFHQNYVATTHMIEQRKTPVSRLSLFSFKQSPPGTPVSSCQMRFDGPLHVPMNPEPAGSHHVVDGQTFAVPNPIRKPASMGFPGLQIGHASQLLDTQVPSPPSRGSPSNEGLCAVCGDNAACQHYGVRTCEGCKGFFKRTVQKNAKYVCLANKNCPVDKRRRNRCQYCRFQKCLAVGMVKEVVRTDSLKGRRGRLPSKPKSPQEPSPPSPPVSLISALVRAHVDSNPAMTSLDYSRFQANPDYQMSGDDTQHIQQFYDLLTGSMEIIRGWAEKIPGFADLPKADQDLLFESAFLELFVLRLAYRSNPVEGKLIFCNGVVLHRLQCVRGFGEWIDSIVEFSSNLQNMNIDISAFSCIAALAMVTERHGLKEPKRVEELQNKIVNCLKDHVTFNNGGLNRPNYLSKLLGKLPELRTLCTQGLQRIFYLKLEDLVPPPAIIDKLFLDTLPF
Procedure, shortened: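 Transient transfection of HepG2, human liver cells, with multiple GAL4-UAS reporter transcription units. Cells dosed 24 h, RNA isolated, reverse-transcribed, PCR-amplified, FAM-labelled, HpaI-digested, sized by capillary electrophoresis. DMSO served as negative control.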

[5] = biological target: Transcriptional activator Myb (Homo sapiens) (UniProt P10242); experiment: ATG_Myb_CIS: Attagene CIS-FACTORIAL HepG2 Assay for human Myeloblastosis (Myb) Proto-Oncogene Transcription Factor (AID 2282986); conditions: HepG2 Attagene CIS-FACTORIAL Myb reporter transcription; actives raise or lower the signal
Chain of Transcriptional activator Myb (Homo sapiens) (P10242 whole entry, looked up): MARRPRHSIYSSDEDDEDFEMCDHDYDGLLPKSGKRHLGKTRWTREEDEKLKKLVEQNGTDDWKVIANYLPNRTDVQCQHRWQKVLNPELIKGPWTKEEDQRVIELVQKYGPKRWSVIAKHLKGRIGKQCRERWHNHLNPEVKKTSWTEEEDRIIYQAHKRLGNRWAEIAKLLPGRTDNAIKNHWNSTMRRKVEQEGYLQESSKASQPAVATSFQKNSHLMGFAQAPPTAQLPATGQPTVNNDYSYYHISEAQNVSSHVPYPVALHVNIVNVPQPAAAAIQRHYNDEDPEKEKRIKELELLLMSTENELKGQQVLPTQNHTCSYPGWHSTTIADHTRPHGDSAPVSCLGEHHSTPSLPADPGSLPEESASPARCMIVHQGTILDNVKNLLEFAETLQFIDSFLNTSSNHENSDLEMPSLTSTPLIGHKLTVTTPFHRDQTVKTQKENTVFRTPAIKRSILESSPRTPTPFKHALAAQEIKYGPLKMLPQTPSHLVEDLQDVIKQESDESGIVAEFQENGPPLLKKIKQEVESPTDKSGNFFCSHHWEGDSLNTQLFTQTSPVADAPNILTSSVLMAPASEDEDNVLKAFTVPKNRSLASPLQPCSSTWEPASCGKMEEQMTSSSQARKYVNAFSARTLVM
Procedure, shortened: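 Multiplexed cis-reporter system in HepG2: transient transfection, 24 h treatment, mRNA readout by RT-PCR and capillary electrophoresis. Both increases and decreases are scored versus DMSO negative control.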

[6] = biological target: Nuclear respiratory factor 1 (Homo sapiens) (UniProt Q16656); experiment: ATG_NRF1_CIS: Attagene CIS-FACTORIAL HepG2 Assay for human Nuclear Respiratory Factor 1 (NRF1) Orphan Gene (AID 2282987); conditions: HepG2 NRF1 cis-element reporter, Attagene multiplex; actives raise or lower the signal
Chain of Nuclear respiratory factor 1 (Homo sapiens) (Q16656 whole entry, looked up): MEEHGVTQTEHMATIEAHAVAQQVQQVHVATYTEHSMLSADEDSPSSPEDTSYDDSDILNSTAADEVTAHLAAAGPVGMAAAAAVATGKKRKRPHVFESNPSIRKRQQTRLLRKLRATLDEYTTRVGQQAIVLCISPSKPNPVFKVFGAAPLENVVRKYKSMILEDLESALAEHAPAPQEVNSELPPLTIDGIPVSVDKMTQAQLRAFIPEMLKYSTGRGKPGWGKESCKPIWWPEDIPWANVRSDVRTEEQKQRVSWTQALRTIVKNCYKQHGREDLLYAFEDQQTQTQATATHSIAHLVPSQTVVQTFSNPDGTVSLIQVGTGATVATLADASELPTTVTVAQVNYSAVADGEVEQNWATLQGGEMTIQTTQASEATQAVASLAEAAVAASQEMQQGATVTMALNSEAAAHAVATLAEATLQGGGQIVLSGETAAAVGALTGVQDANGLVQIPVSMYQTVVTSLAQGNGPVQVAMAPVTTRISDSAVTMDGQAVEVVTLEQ
Procedure, shortened: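 Endogenous factor activity was captured via cis-element-driven reporter transcripts in HepG2 cells. Following 24 h chemical treatment, transcripts were quantified by RT-PCR and capillary electrophoresis.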

[7] = ATG_NFI_CIS: Attagene CIS-FACTORIAL HepG2 Assay for human Nuclear Factor I (NFI) (AID 2282989); conditions: HepG2 cis-regulatory reporter, NFI response element transcription; actives raise or lower the signal
Procedure, shortened: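 After transient transfection of HepG2 with cis-promoter reporter constructs and 24 h dosing, RNA is reverse-transcribed, amplified, 6-FAM end-labelled and HpaI-digested before capillary analysis. Bidirectional curve fitting against DMSO.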

[8] = biological target: Myc proto-oncogene protein (Homo sapiens) (UniProt P01106); experiment: ATG_Myc_CIS: Attagene CIS-FACTORIAL HepG2 Assay for human Myelocytomatosis (Myc) Proto-Oncogene Transcription Factor (AID 2282990); conditions: HepG2, Attagene cis-reporter transcription factor activity; actives raise or lower the signal
Chain of Myc proto-oncogene protein (Homo sapiens) (P01106 whole entry, looked up): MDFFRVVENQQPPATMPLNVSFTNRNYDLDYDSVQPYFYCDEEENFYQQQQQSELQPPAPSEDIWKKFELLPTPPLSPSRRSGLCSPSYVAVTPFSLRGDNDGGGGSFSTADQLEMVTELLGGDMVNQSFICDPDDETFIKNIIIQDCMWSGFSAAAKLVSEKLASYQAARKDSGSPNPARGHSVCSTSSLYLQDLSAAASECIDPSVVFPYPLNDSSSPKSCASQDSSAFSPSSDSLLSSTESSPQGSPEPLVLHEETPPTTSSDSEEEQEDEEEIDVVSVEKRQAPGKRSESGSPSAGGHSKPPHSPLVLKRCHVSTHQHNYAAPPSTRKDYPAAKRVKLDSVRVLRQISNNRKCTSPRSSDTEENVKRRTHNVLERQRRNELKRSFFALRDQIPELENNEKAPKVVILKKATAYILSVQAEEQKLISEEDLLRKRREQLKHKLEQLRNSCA
Procedure, shortened: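 HepG2, transient MRTU transfection (cis promoters, endogenous TFs); 24 h dosing; TriZol RNA → oligo(dT) RT → PCR → 6-FAM primer extension → HpaI cut → CE. Bidirectional fit vs DMSO.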

[9] = ATG_NF_kB_CIS: Attagene CIS-FACTORIAL HepG2 Assay for human Nuclear Factor Kappa B (NF-kB) (AID 2282991); conditions: HepG2 Attagene cis-factorial NF-kB reporter mRNA; actives raise or lower the signal
Procedure, shortened: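 After 24 h compound incubation, transfected HepG2 cells yield total RNA; reporter cDNA is PCR-amplified, end-labelled with 6-FAM, HpaI-digested and analysed on a genetic analyser. Endogenous factor activity, DMSO-referenced bidirectional fit.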

[10] = ATG_Oct_MLP_CIS: Attagene CIS-FACTORIAL HepG2 Assay for human Octamer-Binding Transcription Factor (Oct) (AID 2282993); conditions: HepG2 Attagene cis-factorial Oct reporter, mRNA; actives raise or lower the signal
Procedure, shortened: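 Cells of the HepG2 line express promoter-controlled reporter sequences whose mRNA levels, after 24 h treatment, are measured by RT-PCR and capillary electrophoresis. Increases and decreases are scored relative to DMSO.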

[11] = BSK_3C_TissueFactor: BioMAP Diversity Plus: 3C Assay for Tissue Factor Biomarker Activity (AID 2282997); conditions: BioMAP 3C HUVEC, tissue factor biomarker readout; actives raise or lower the signal
Procedure, shortened: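 Endothelial monolayers (human umbilical vein, primary) are dosed, incubated 24 h, and assayed for Tissue Factor by ELISA; DMSO serves as negative control for bidirectional fitting.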

[12] = BSK_3C_uPAR: BioMAP Diversity Plus: 3C Assay for Urokinase-type plasminogen activator receptor (uPAR) Biomarker Activity (AID 2282998); conditions: BioMAP 3C HUVEC, uPAR biomarker ELISA; actives raise or lower the signal
Procedure, shortened: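 Endothelial primary cells of human umbilical vein origin received test chemical; 24 h later uPAR was assayed by ELISA. Fitting was bidirectional, DMSO as negative control.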

[13] = BSK_4H_Eotaxin3: BioMAP Diversity Plus: 4H Assay for Eotaxin 3 Biomarker Activity (AID 2283000); conditions: primary human endothelial cells (HUVEC); actives raise or lower the signal;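 note: CCL26 protein level quantified by ELISA in parallel with SRB cytotoxicity check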
Procedure, shortened: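 ELISA quantitation of CCL26 (Eotaxin-3) protein from chemically dosed human vascular endothelial cells at 24 h; increases and decreases both scored relative to DMSO-treated baseline.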

[14] = biological target: human Peroxisome Proliferator-activated Receptor alpha (PPARa), PPARA (gene 5465) (UniProt Q07869); experiment: ATG_PPARa_TRANS: Attagene TRANS-FACTORIAL HepG2 Assay for human Peroxisome Proliferator-activated Receptor alpha (PPARa) (AID 2283001; active = hit-call score of the fitted dose curve at least 0.9, where 1 is the maximum;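 for AC50: potency for gain of reporter signal over DMSO so agonist or activator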)
Chain of human Peroxisome Proliferator-activated Receptor alpha (PPARa), PPARA (gene 5465) (Q07869 whole entry, looked up, the tested form may be a part): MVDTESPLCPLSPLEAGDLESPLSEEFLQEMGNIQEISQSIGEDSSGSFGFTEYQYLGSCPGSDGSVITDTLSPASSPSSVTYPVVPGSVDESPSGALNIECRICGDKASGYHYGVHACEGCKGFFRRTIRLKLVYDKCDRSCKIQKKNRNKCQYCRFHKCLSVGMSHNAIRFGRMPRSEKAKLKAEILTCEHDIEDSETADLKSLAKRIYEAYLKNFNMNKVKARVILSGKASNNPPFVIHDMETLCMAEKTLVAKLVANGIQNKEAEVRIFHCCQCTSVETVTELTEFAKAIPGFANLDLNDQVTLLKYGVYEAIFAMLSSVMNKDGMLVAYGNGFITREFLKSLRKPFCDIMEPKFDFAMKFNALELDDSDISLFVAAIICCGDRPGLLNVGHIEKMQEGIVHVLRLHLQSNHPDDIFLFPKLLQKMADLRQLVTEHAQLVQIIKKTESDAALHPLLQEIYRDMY
Procedure, shortened: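 Read-out is fluorescence of reporter cDNA fragments resolved by capillary electrophoresis after RT-PCR. Human HepG2 liver cells carried transfected PPARa-Gal4 chimera and GAL4-UAS reporter units, treated 24 h; activity scored as increase over DMSO.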

[15] = biological target: human Peroxisome Proliferator-activated Receptor delta (PPARd), PPARD (gene 5467) (UniProt Q03181); experiment: ATG_PPARd_TRANS: Attagene TRANS-FACTORIAL HepG2 Assay for human Peroxisome Proliferator-activated Receptor delta (PPARd) (AID 2283002; active = hit-call score of the fitted dose curve at least 0.9, where 1 is the maximum)
Chain of human Peroxisome Proliferator-activated Receptor delta (PPARd), PPARD (gene 5467) (Q03181 whole entry, looked up, the tested form may be a part): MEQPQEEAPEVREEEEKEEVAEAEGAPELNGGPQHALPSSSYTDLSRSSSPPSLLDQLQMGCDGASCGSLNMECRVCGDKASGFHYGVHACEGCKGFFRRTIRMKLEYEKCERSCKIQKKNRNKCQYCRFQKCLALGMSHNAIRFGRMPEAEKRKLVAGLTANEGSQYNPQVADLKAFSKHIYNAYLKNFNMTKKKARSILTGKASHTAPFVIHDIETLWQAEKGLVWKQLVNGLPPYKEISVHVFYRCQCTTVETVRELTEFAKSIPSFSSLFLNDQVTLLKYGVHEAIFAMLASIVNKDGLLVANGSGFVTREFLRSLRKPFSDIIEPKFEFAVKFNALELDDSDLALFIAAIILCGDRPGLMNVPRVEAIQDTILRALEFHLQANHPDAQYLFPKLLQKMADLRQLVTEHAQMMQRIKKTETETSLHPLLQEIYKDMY
Procedure, shortened: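 Transient HepG2 transfection (multiple GAL4-UAS RTUs, chimeric receptor-Gal4); 24 h dosing; total RNA → oligo(dT) RT → PCR → 6-FAM primer extension → HpaI cut → CE. Positive direction vs DMSO.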

[16] = read-out: Intercellular Adhesion Molecule 1 (ICAM1), ICAM1 (gene 3383); experiment: BSK_3C_ICAM1: BioMAP Diversity Plus: 3C Assay for Intercellular Adhesion Molecule 1 (ICAM1) Biomarker Activity (AID 2283003); conditions: primary human endothelial cells (HUVEC); actives raise or lower the signal
Procedure, shortened: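 ICAM-1 levels measured by ELISA after HUVEC cultures in the 3C system had been dosed for 24 h. Gain or loss of signal relative to DMSO was fitted in both directions.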

[17] = biological target: Cellular tumor antigen p53 (Homo sapiens) (UniProt P04637); experiment: ATG_p53_CIS: Attagene CIS-FACTORIAL HepG2 Assay for human p53 Transcription Factor (AID 2282994); conditions: HepG2 p53 cis-element reporter, Attagene mRNA; actives raise or lower the signal
Chain of Cellular tumor antigen p53 (Homo sapiens) (P04637 whole entry, looked up): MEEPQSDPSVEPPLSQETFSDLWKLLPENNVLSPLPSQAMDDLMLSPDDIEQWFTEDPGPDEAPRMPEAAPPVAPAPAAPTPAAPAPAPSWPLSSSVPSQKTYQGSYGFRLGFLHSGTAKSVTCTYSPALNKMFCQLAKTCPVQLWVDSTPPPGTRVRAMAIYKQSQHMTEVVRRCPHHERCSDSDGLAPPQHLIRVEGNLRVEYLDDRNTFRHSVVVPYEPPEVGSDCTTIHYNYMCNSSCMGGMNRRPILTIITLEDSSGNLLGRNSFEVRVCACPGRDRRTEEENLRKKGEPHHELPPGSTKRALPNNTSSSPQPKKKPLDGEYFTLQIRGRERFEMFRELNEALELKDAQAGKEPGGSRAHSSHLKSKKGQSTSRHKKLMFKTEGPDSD
Procedure, shortened: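 Using HepG2 hepatoma cells carrying cis-acting multiplexed reporters, mRNA induction is detected after a 24 h exposure. Gain- and loss-of-signal responses are fitted relative to DMSO-treated cells.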

[18] = ATG_NRF2_ARE_CIS: Attagene CIS-FACTORIAL HepG2 Assay for human Nuclear Factor Erythroid 2 Related Factor 2 (NFR2) response to Antioxidant Response Elements (ARE) (AID 2282992); conditions: HepG2 Attagene ARE/NRF2 reporter, transcription factor activity; actives raise or lower the signal
Procedure, shortened: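 Cis-factorial assay: transfected HepG2 reporter library, 24 h dosing, mRNA readout via RT-PCR/CE; DMSO-referenced bidirectional analysis.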

[19] = BSK_3C_VCAM1: BioMAP Diversity Plus: 3C Assay for Vascular cell adhesion molecule 1 (VCAM1) Biomarker Activity (AID 2282999); conditions: BioMAP 3C HUVEC, VCAM1 ELISA, cytokine-stimulated; actives raise or lower the signal
Procedure, shortened: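 Endothelial cells from human umbilical vein are treated with test chemical. At 24 h, VCAM-1 is measured by ELISA, and responses in either direction are fitted relative to DMSO.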

[20] = biological target: human Retinoic Acid Receptor beta (RARb), RARB (gene 5915) (UniProt P10826); experiment: ATG_RARb_TRANS: Attagene TRANS-FACTORIAL HepG2 Assay for human Retinoic Acid Receptor beta (AID 2283004; active = hit-call score of the fitted dose curve at least 0.9, where 1 is the maximum)
Chain of human Retinoic Acid Receptor beta (RARb), RARB (gene 5915) (P10826 whole entry, looked up, the tested form may be a part): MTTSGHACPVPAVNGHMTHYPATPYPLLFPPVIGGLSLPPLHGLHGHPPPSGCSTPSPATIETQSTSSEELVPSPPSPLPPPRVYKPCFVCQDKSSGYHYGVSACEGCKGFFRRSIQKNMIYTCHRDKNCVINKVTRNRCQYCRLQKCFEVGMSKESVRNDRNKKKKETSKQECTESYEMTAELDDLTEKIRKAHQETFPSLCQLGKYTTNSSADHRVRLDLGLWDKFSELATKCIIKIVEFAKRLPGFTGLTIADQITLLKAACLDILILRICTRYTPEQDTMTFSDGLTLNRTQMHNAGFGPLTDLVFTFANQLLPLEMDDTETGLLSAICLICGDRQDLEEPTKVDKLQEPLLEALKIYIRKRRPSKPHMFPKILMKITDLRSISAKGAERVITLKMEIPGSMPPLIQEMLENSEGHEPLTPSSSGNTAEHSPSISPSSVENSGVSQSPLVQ
Procedure, shortened: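 Fluorescent capillary-electrophoresis detection of GAL4-UAS reporter mRNA defines the endpoint, with induction over DMSO-treated wells scored as activity. Transiently transfected human hepatoma HepG2 cells expressing exogenous NR–Gal4 proteins are exposed to test chemicals for 24 h.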

Measured: AC50

O=C(Cc1ccccc1)OCCc1ccccc1
not listed: [17] | [18] | [19] | [20]
inactive: all other assays above

COP(=S)(OC)Oc1cc(Cl)c(I)cc1Cl
active: [5] 49.5 µM | [7] 29.1 µM | [9] 55.6 µM | [10] 30.7 µM | [17] 52.6 µM | [14] 38 µM
inactive: [1] | [2] | [3] | [4] | [8] | [15]

O=[N+]([O-])c1ccccc1O
inactive: [1] | [2] | [3] | [4] | [5] | [6] | [7] | [8] | [10] | [17] | [14]

Nc1ccc(Br)cc1
not listed: [11] | [12] | [13] | [15] | [16] | [18] | [19] | [20]
inactive: all other assays above

Cc1cc(C(C)(C)c2ccc(O)c(C)c2)ccc1O
active: [4] 69.3 µM | [5] 89.7 µM | [18] 11.7 µM | [10] 34.8 µM | [17] 33.7 µM | [11] 13.6 µM | [12] 10 µM | [19] 15 µM
not listed: [9] | [14] | [20]
inactive: all other assays above

O=NN1CCCCCC1
inactive: [1] | [2] | [3] | [4] | [5] | [6] | [7] | [9] | [18] | [10] | [17]

N#Cc1ccncc1
not listed: [6] | [11] | [12] | [13] | [16] | [18] | [19]
inactive: all other assays above

O=[N+]([O-])c1cccc2ccccc12
active: [18] 23.7 µM
not listed: [4] | [15] | [20]
inactive: all other assays above

OC[P+](CO)(CO)CO
active: [18] 30.2 µM and 26.4 µM
not listed: [9] | [11] | [12] | [13] | [16] | [17] | [19]
inactive: all other assays above
